SRC3 inh: inhibitors of human steroid receptor coactivator 3 (SRC3) | Q9Y6Q9 | HEK293 GAL4-SRC3 luciferase reporter, luminescence | inhibition, % at 3.6 µM | actives 0.17% (n = 360,000) | AID 588352;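 active = inhibition above a per-campaign cutoff, the mean of all compounds plus 3 SD, cut at about 60% in these data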;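 note: higher means less SRC3-driven luciferase light from the GAL4 reporter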
NR5A2 inv ag: inverse agonists of human LRH-1 (NR5A2). O00482. HEK293T StAR-luciferase reporter, LRH-1 transfected, 24 h. inhibition, % at 3.6 µM. actives 0.13% (n = 360,000). AID 602396;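 active = inhibition above the mean inhibition of all tested compounds plus 3 SD, cut at about 73% in these data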
NCOA2 inhibitor: inhibits human steroid receptor coactivator 2; Q15596; HEK293 GAL4-SRC2 luciferase reporter, luminescence; inhibition, % at 9 µM; actives 0.17% (n = 370,000);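 active = inhibition above the mean inhibition of all tested compounds plus 3 SD, set per campaign, cut at about 52% in these data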
SRC1 inh: inhibits human SRC1 coactivator. HEK293 GAL4-SRC1 luciferase reporter, luminescence. actives 0.12% (n = 360,000). inhibition, % at 3.6 µM. Q15788;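 active = inhibition above the campaign mean plus 3 SD, with each screening campaign given its own cutoff, cut at about 60% in these data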
COUP-TFII inh: blocks human COUP-TFII nuclear receptor | P24468 | HEK293T NGFI-A luciferase reporter, luminescence | inhibition, % at 8.6 µM | actives 0.7% (n = 370,000) | AID 686940;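 active = inhibition above a per-plate cutoff, mean inhibition of test wells between control levels plus 3 SD, cut at about 38% in these data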;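 note: cells cotransfected with COUP-TFII expression vector driving the NGFI-A reporter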
Gal4-VP16 ctr: inhibits VP16 reporter, flagging COUP-TFII antagonist hits | AID 687007 | actives 25% (n = 2,500) | inhibition, % at 8.5 µM | shares compounds with COUP-TFII inh | HEK293 Gal4-VP16 luciferase reporter, luminescence; in the data active = inhibition above about 13%
NR2F2 inh conf: COUP-TFII (NR2F2) inhibition, confirmation assay. actives 45% (n = 2,500). AID 687008. HEK293 NGFI-A luciferase reporter, luminescence. shares compounds with COUP-TFII inh. inhibition, % at 8.5 µM;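 active = mean inhibition over three repeats above a set limit taken from the earlier primary screen, cut at about 38% in these data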
Numbers stand for hits; – = inactive; · = not tested or not shown. Rows were chosen to be rich in hits. Some 0.81% of all compounds tested hit in one or more screens of this group.

SMILES | SRC3 inh | NR5A2 inv ag | NCOA2 inhibitor | SRC1 inh | COUP-TFII inh | Gal4-VP16 ctr | NR2F2 inh conf
CC(C)C(=O)N1CCN(c2ccc(NC(=O)COc3ccccc3[N+](=O)[O-])cc2)CC1 | – | – | – | – | 50 | – | –
COCCn1c(C)cc(C(=O)CSc2ccc3ccccc3n2)c1C | – | – | – | – | – | · | ·
CC(C)(C)c1ccc(-c2cc(-c3ccccc3O)[nH]n2)cc1 | – | – | – | – | 37 | – | 51
COc1ccc(NC(=O)CN2C(=O)C(c3ccccc3)=NC23CCCCCC3)cc1 | – | – | – | – | – | · | ·
O=C(N/N=C/c1ccc([N+](=O)[O-])s1)c1ccccc1 | – | – | – | – | 37.9 | 31.1 | –
Cc1oc(C(C)(C)C)cc1C(=O)NCc1ccc2c(c1)OCO2 | – | – | – | – | – | · | ·
Cc1cc(N2CCC(C)CC2)nc2ccccc12 | · | · | · | · | – | · | ·
OCCC1CN(Cc2nc(-c3ccc(F)cc3)cs2)CCN1CCc1ccccc1 (centres undefined) | – | – | – | – | – | · | ·
CC(C)COc1ccc(-c2csc(N3CCC(C(N)=O)CC3)n2)cc1 | · | · | · | · | – | · | ·
O=C1c2cccc(OCc3ccc(F)cc3)c2CCN1Cc1ccc(F)cc1 | – | – | – | – | 57.8 | – | 43.5
CCCCCCCCCCOC(=O)Cn1c(COc2ccccc2OC)[n+](C)c2ccccc21 | – | – | – | – | 43.8 | – | –
Cc1cc(C(=O)CN2C(=O)c3ccccc3S2(=O)=O)c(C)n1CC1CCCO1 (centres undefined) | 87.9 | 89.1 | 88.5 | 80.2 | 93.4 | 86.0 | 96.5
COc1ccc(C(=O)CN2C(=O)c3ccccc3S2(=O)=O)cc1 | – | – | 80.7 | – | 90.9 | 51.9 | 76.7
CCNc1nc(N)c([N+](=O)[O-])c(Nc2cccc(Cl)c2)n1 | · | · | · | · | – | · | ·
OCCCNc1ncnc2scc(-c3ccc(Cl)cc3)c12 | – | – | – | – | 38.3 | – | –
Cc1ccc(OCC(=O)NC(=S)Nc2ccccn2)c(Br)c1 | – | – | – | – | 50 | – | –
COc1ccc(C2=NS(=O)(=O)N(C)C(C(=O)N3CCc4ccccc4C3)=C2)cc1OC | – | – | – | – | 39 | – | –
O=C(NCc1cccnc1)/C(=C/c1ccc(-c2ccc(Cl)cc2)o1)S(=O)(=O)c1ccccc1 | 67.7 | – | 65.5 | – | 49.0 | 45.1 | 44.0
O=C1C(Cl)=C(Nc2ccc3cn[nH]c3c2)C(=O)c2ccccc21 | – | – | 87.7 | – | 41.2 | – | –
CC(C)Cn1c(N)c(C(=O)COC(=O)c2ccc(F)cc2)c(=O)n(C)c1=O | – | – | – | – | – | · | ·
CC[C@@]1(c2cccc(Cl)c2)C(=O)N(C(=O)OC(C)C)N1C(=O)OC(C)C | · | · | – | · | – | · | ·
COc1cccc(CNc2nc3cc(-c4ccc(OC)c(OC)c4)sc3c(=O)n2C)c1 | – | – | – | – | – | · | ·
COc1cc2c(cc1OC)C(c1ccc(-c3ccc(Cl)cc3Cl)o1)=NCC2 | – | – | – | – | 62 | – | 42
COc1cc2c(cc1NC(=O)CSc1nnc(-c3cccc(Cl)c3)n1Cc1ccco1)oc1ccccc12 | · | · | – | · | – | · | ·
N#CC1=C(N)C(C#N)(C#N)[C@H](c2cccnc2)[C@H]2CN(C(=O)OCc3ccccc3)CC=C12 | – | – | – | – | – | · | ·
SMILES | SRC3 inh | NR5A2 inv ag | NCOA2 inhibitor | SRC1 inh | COUP-TFII inh | Gal4-VP16 ctr | NR2F2 inh conf
CCC(C)(C)c1ccc(OCCCC[n+]2cccc(C)c2)c(C(C)(C)CC)c1 | – | – | – | – | 62 | – | 38
COC1=C[C@H](C(=O)NCc2ccccn2)[C@@]2(C)Cc3ccccc3[C@H]2CC1=O | · | · | – | · | – | · | ·
CCCC/C=C1/C(c2ccccc2)N(Cc2ccc(OC)cc2OC)C2=NC(c3ccccc3)CC(=O)N21 (centres undefined) | · | · | · | · | – | · | ·
CC1CCCN(S(=O)(=O)c2cc(C(=O)NCCc3ccc(S(N)(=O)=O)cc3)ccc2Cl)C1 (centres undefined) | – | – | – | – | 64 | – | 39
O=C(Nc1ccc(F)c(F)c1)c1ccc(F)c(S(=O)(=O)N2CCC3(CC2)OCCO3)c1 | – | – | – | – | 39 | – | –
Cc1ccc(-n2c(SCC(=O)Nc3cccc4ccccc34)nnc2-c2cccs2)cc1 | · | · | – | · | – | · | ·
COc1ccc2c(c1)C=C(CN1CCC(CO)(CCc3ccccc3)CC1)CO2 | – | – | – | – | – | · | ·
CC1=C/C(=N\NC(=S)Nc2cccnc2)CC(C)(C)C1 | – | – | – | – | 39 | – | –
COc1cccc(CC(=O)n2nc(N)c3cc4ccc(OC)cc4nc32)c1 | – | – | – | – | – | · | ·
COc1ccc(CCN(Cc2cccs2)S(=O)(=O)c2ccccc2)cc1OC | · | · | – | · | – | · | ·
COc1ccc(-c2csc(NC(=O)Cc3ccccc3F)n2)cc1OC | – | – | – | – | 49 | – | –
COc1ccc(C2=NS(=O)(=O)N(C)C(C(=O)NCc3ccccc3)=C2)cc1OC | – | – | – | – | – | · | ·
CCCCCN1C=CC(=C2C(=O)c3ccccc3C2=O)C=C1 | – | – | 83 | – | 70 | 48 | 73
CNc1nc(-c2ccccn2)nnc1-c1ccccc1 | – | – | – | – | – | · | ·
COc1ccc(CC2CCN(c3ncnc4sccc34)CC2)cc1 | · | · | · | · | 68.2 | – | 58.9
CN(C)c1ccc(NC(=S)c2ccccn2)cc1 | – | – | – | – | 41.9 | – | 38.2
CC(C)(C)c1ccc(-c2nnc3sc(-c4ccccn4)nn23)cc1 | – | – | – | – | 41.1 | – | 51.9
CCCCN(CC)Cc1ccc(CNC(=S)Nc2c(C)cc(C)cc2C)o1 | – | – | – | – | – | · | ·
CN1C(=O)c2cc(NC(=O)C3CCCCC3)ccc2OC[C@H]2O[C@@H](CC(=O)NC3CCCC3)CC[C@H]21 | · | · | – | · | – | · | ·
CC(C)CNc1ncnc2c1ncn2[C@H]1CN(Cc2ccc(-c3ccccc3)cc2)C[C@@H](CO)O1 | – | – | – | – | 61 | – | 43
Cc1ccc(C#CC[N+]2(CC#Cc3ccc(C)cc3)CCCCC2)cc1 | – | – | – | – | 45 | 13 | –
Cc1ccc(C)c(S(=O)(=O)/N=C2\C=C(NS(=O)(=O)c3ccccc3)C(=O)c3ccccc32)c1 | – | – | – | – | – | · | ·
O=C(NCc1cccnc1)c1c[nH]c2cc3c(cc2c1=O)OCCO3 | – | – | – | – | 39.4 | – | –
CCOC(=O)c1c(CN2CCN(C)CC2)n(-c2ccccc2)c2cc(Br)c(O)cc12 | – | – | – | – | – | · | ·
O=S1(=O)c2ccc(Br)cc2OC[C@H](Cc2ccccc2)N1Cc1cn(Cc2ccc(C(F)(F)F)cc2)nn1 | · | · | – | · | – | · | ·
O=C(Nc1ccc(Cc2ccncc2)cc1)c1ccc(S(=O)(=O)N2CCOCC2)cc1 | – | – | – | – | 41 | – | –

Source: PubChem BioAssay
